# Bioassay records deposited in PubChem by National Center for Advancing Translational Sciences (NCATS).
# BAZ2B block – BAZ2B (human) inhibition | Q9UIF8 | AlphaScreen BAZ2B-H3K14Ac peptide displacement | Potency, µM (top dose mostly 114 µM), most hits filed as inhibitors | 360,000 tested, 4.4% active | AID 504333; note: nearly all actives have a fitted effect of over 60% in size
#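 Complex of BAZ2B and biotin-H3K14Ac (50 nM apiece) forms over 30 min at RT, then faces library compounds up to 110 uM for another 30 min; AlphaScreen beads added, 20 min dark incubation, luminescence read.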
# L3MBTL1 block – L3MBTL1 (human) inhibition. Q9Y468. Potency, µM (highest dose often 57.1 µM), usual class: inhibitors. AlphaScreen L3MBTL1–H3K9me1 peptide binding. 230,000 tested, 0.66% active. AID 485360; note: nearly all actives have a fitted effect of over 60% in size
#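 Displacement of a biotinylated histone H3(1-15) peptide monomethylated at Lys9 (75 nM) from L3MBTL1 (50 nM) was measured by AlphaScreen after a 30 min room-temperature compound incubation; cefsulodin titration served as intraplate control.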
# PLK1 PBD block – inhibitors of human PLK1 polo-box domain binding. AID 720504. Plk1 PBD binding of FITC phosphopeptide, fluorescence polarization. P53350. Potency, µM, actives largely listed as inhibitors. 360,000 tested, 2.8% active; note: series mostly up to about 57 µM; nearly all actives have a fitted effect of over 65% in size
# VDR inhibitor – inhibitors of human vitamin D receptor; P11473; VDR-SRC2-3 peptide fluorescence polarization, 2 h; Potency, µM, most hits filed as inhibitors; 400,000 tested, 0.93% active; AID 504847
# Target sequence (P11473 whole entry, looked up): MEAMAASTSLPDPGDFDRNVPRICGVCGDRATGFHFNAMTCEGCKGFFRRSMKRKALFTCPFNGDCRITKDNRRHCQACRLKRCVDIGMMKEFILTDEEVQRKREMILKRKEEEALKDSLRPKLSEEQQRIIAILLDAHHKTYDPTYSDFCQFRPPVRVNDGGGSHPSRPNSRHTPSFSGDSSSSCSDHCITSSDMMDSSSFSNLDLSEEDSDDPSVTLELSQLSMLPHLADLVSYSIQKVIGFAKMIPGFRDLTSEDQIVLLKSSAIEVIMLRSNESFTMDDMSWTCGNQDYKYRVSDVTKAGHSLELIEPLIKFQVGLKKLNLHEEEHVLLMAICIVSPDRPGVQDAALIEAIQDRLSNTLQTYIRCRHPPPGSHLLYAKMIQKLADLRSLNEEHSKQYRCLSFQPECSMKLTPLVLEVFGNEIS
#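 Two reagent solutions held at 4 deg C in the dark were dispensed, compounds pinned at 23 nl, and the mixture incubated 2 h at room temperature. Read-out: fluorescence polarization of VDR–SRC2-3 peptide binding.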
# HP1b binding inh – HP1-beta chromodomain-methylated histone interaction inhibition; P83916; 390,000 tested, 0.56% active; Potency, µM (doses to about 114 µM), most hits filed as inhibitors; AID 540317; AlphaScreen HP1-beta / biotin-H3K9me3 peptide binding; note: nearly all actives have a fitted effect of over 70% in size
# Target sequence (P83916 whole entry, looked up): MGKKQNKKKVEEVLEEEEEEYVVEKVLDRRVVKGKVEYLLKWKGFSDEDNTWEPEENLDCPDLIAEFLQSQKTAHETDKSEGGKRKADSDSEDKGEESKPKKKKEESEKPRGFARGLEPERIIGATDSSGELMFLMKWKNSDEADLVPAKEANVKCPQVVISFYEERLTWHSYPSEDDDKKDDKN
#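 HP1-beta protein (50 nM final) preincubated 30 min at room temperature with biotinylated H3(1-18)K9me3 peptide (50 nM) in PBS pH 7.4, 0.01% Tween-20, then compound added for 30 min. AlphaScreen streptavidin donor/nickel chelate acceptor beads (10 ug/mL final), 30 min dark, luminescence read.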
# JMJD2A Tudor inh – JMJD2A Tudor domain (human) inhibition; O75164; AlphaScreen JMJD2A-Tudor / H3K4me3 peptide binding; Potency, µM (highest dose often 114 µM), usual class: inhibitors; 390,000 tested, 4.4% active; AID 504339; note: nearly all actives have a fitted effect of over 50% in size
# A number is an active result; – = inactive; ? = inconclusive; · = no result shown; ! = a repeat was not active; [ ] = remark or other dose. Only some compounds are listed: those with a hit (about 6.9% of all), similar ones and a draw of the others. Calls come from the whole dose curve; as a rule, active = well fitted curve in the direction sought with a large enough effect; inconclusive = small, poorly fitted or top-dose-only effect, or another doubt; inactive = no such curve, though single readings can be large; an effect the other way counts as inactive or inconclusive.
SMILES,BAZ2B block,L3MBTL1 block,PLK1 PBD block,VDR inhibitor,HP1b binding inh,JMJD2A Tudor inh
COc1cc(S(=O)(=O)NCc2ccccn2)ccc1Cl,–,–,23.8µM,?,–,31.6µM
CCOCCCNC(=S)N1CCN(Cc2ccco2)CC1,35µM,–,–,–,40µM,–
C#CCOCCOCCOCCNc1nc(N2CCN(C(=O)Cn3cc(CC(C)O)nn3)CC2)nc(N2CCN(C(=O)[C@H](C)n3cc(CCCN=C(N)N)nn3)CC2)n1 (some centres undefined),79µM,–,–,?,–,45µM
COc1cccc(CC(=O)Nc2ccc(S(=O)(=O)Nc3nc(C)cc(C)n3)cc2)c1,·,·,13.4µM,?,–,?
COc1ccc(NC(=O)c2cc3c(=O)n(Cc4cccs4)ccc3nc2C)c(OC)c1,–,·,·,–,–,–
Nc1nc(-c2ccccc2Cl)cs1,·,·,19µM,?,?,–
CCS(=O)(=O)N1CCN(Cc2ccncc2)CC1,35µM,–,–,–,50µM,3.5µM
COc1cc(C2CC(=O)Oc3c(C(CCN4CCCC(C)C4)c4ccc(N(C)C)cc4)c(OC)cc(OC)c32)cc(OC)c1OC (centres undefined),35.5µM,·,–,–,?,39.8µM
CCOC(=O)c1c(NC(=O)CSc2nnc(CNc3ccc(F)cc3)o2)sc(C(C)=O)c1C,50µM,·,–,–,–,–
CC(C)CC(NS(=O)(=O)OCC(Cl)(Cl)Cl)c1ccccc1 (centres undefined),–,–,–,–,–,40µM
O=C1NC(c2ccc(Cl)cc2)=COc2ccccc21,–,–,–,–,–,–
Cc1ccc(O)c(N=Nc2nccs2)c1,10µM,?,–,–,?,35.5µM
Cc1cc(NC(=O)C2CCN(S(=O)(=O)c3cccc4nsnc34)CC2)ccc1Br,·,·,·,–,–,–
CCCC(C)c1nnc(NC(=O)C(=O)OCC)s1 (centres undefined),56µM,–[11.4 µM],11µM,?,?,18µM
O=C(Nc1cc2c3c(c1)C1CCCC1CN3CC1CCCC21)c1ccccc1 (centres undefined),28µM,–,–,–,?,?
CN(c1ccc(C(=O)N2CCN(c3ccc(F)cc3)CC2)cc1)S(C)(=O)=O,–,–,3.36µM,–,–,–[11.4 µM]
Nc1nc(Nc2ccccc2)sc1C(=O)c1ccccc1,40µM,·,–,–,?,?
CCOC(=O)COc1cc(N2C(=O)CSCC2=O)c(Cl)cc1Cl,–,–,–,–,–,–
C/C=C1\COC(C(=O)NCc2ccccn2)(C(F)(F)F)C=C1C=C(C)C (centres undefined),·,·,·,?,–,–
COc1cc2c3c(c1OC)C(=O)CC3CCCC2 (centres undefined),·,·,–,·,·,·
CCOC(=O)C1CCN(CC(=O)N2C(C)CCCC2C)CC1 (centres undefined),50.1µM,–,–,?,44.7µM,5.01µM
Cc1ccc(NC(=O)CCNS(=O)(=O)c2cccc3nsnc23)cc1F,–,·,–,–,–,–
O=C(Nc1ccc(Cl)c(Cl)c1)Nc1cc(S(=O)(=O)N2CCOCC2)ccc1N1CCCC1,–,–,17µM,–,?,–
COc1cc(CN2CCN(C3CCC3)CC2CCO)cc(OC)c1 (centres undefined),–,–[2.29 µM],–,–,–,–
Cc1ccccc1NC(=O)CSc1nccn1C,–,·,·,–,–,–
SMILES,BAZ2B block,L3MBTL1 block,PLK1 PBD block,VDR inhibitor,HP1b binding inh,JMJD2A Tudor inh
Cc1nc2sccn2c1P(c1c(C)nc2sccn12)c1c(C)nc2sccn12,–,–,–,–,–,–
Brc1ccc(-c2nn3c(-c4ccco4)nnc3s2)o1,50.1µM,–,?,–,–,?
O=C(CNCC1CCCO1)Nc1ccc(N2CCCCCC2)cc1 (centres undefined),35µM,·,–,–,14µM,3.2µM
COc1ccccc1-n1cnnc1SCC(=O)Nc1nc(C)c(Cl)cc1Cl,–,–,–,–,–,–
Cc1ccc(Nc2nnc(-c3ccc4c(c3)OCO4)o2)c(C)c1,–,–,21.2µM,?,–,–
COC(=O)c1sc(=S)n(-c2ccccc2OC)c1N,–,–,–,–,–,–
CCCCCCc1c(C)c2c(cc(C)c3c(C)c(C)oc32)oc1=O,–,·,·,–,–,–
CC1CCN(S(=O)(=O)c2ccc([N+](=O)[O-])cc2)CC1,–,–[2.29 µM],–,–,–,–
O=C(O)Cc1sc(Nc2cccc3ccccc23)nc1-c1ccc(Cl)cc1,?,·,26.7µM,–,–,–
CN1CCN(CC(C)(C)NS(=O)(=O)c2ccccc2)CC1,·,–,–,–,–,–
CCCNC(=O)CSc1nnc(-c2ccco2)n1C,–,–,2.7µM,–,–,?
COC(=O)c1c(NC(=O)CN2C(=O)c3ccccc3C2=O)sc(Cc2ccc3c(c2)OCO3)c1C,–,–,–,–,–,–
Cc1ccc(C)c(SC2=NS(=O)(=O)c3ccccc32)c1,·,·,·,·,·,–
Cc1cc2c(N=NC(=O)C3CC3c3ccccc3)c(O)[nH]c2cc1Br (centres undefined),–,–,–,–,–,–
Cc1ccc(-c2nnc(Nc3ccc(O)cc3)c3ccccc23)cc1S(=O)(=O)NC(C)(C)CO,–,·,·,–,–,–
CSc1ccc(/C=C2/C(C)=C(CC(=O)O)c3cc(F)ccc32)cc1,·,·,·,45µM,·,·
COc1cccc(-n2cc(C(=O)Nc3ccccc3C(N)=O)c3ccccc3c2=O)c1,–,·,·,–,–,–
COc1cc(CN2CCCCCC2)cc(OC)c1OC,?,–,–,–,?,5.01µM
CCOc1cc(S(=O)(=O)NCc2cccs2)ccc1Cl,–,·,26.7µM,–,–,–[11.4 µM]
O=P(c1ccccc1)(c1ccccc1)c1nc(-c2ccc(Cl)cc2)oc1N1CCOCC1,44.7µM,–,23.8µM!,?,–,?
COc1ccc(C2C=C(c3ccc(F)cc3)Nc3nc(-c4ccc(Cl)cc4)nn32)cc1 (centres undefined),–,·,·,–,–,–
CC(=O)Nc1nc2n(n1)C(c1ccccc1)C=C(c1ccccc1)N2 (centres undefined),79.4µM,–,–,–,–,89.1µM
O=[N+]([O-])c1ccc(NN=C(Oc2ccccc2)c2ccc([N+](=O)[O-])cc2)cc1,·,·,–,·,·,·
Cc1cccc(C(=O)NC(=S)NNC(=O)c2ccccc2Cl)c1,–,–,–,–,–,–
COc1ccc(-c2nnc3ccc(SC(C(C)=O)C(C)=O)nn23)cc1OC,·,–,–,–,–,20µM
COCCNC(=O)Cn1cc(C(=S)N2CCOCC2)c2ccccc21,–,–,30µM,–,–,–
Cc1cccc(NC(=O)CN2C(=O)/C(=C3\SC(=S)N(CC4CCCO4)C3=O)c3ccccc32)c1 (centres undefined),–,·,–,–,–,–
CS(=O)(=O)N1CCN(c2ccccc2NC(=S)NC(=O)c2cccs2)CC1,?,–,–,–,–,–[11.4 µM]
O=C(CSc1nnc(-c2ccco2)n1Cc1ccccc1)c1ccccc1,?,–,–,–,–,?
CN1CCN(C(=S)NC(=O)c2ccc(C(C)(C)C)cc2)CC1,–,–,–,–,–,–
